Assay results taken from PubChem BioAssay (EPA / NIEHS).
Where “and” joins values, the source holds several entries; their conditions need not be identical. Equal entries are not always repeated. Inconclusive results are not listed. A structure can be active in one record and inactive in another. Calls of active or inactive are those of the source. The calls were made as follows, unless noted: active = hit-call score of the fitted dose curve at least 0.9, where 1 is the maximum; inactive = score below 0.9.

Assays:
[1] = ACEA_ER_80hr: ACEA Biosciences xCELLigence Real-Time Cell Analysis on Estrogen Receptor Agonism for Proliferation (AID 2282667; active = hit-call score of the fitted dose curve at least 0.9, where 1 is the maximum); details: T47D proliferation, impedance (xCELLigence), 80 h
Procedure, shortened: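 Cell-growth kinetics were measured by impedance in T47D cells treated continuously with compound (top 100 uM final, 1:4 steps, 8 points). Activity at 80 h was scored as signal gain over the DMSO baseline.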

[2] = APR_HepG2_CellCycleArrest_24hr: Apredica 24-hour HepG2 Assay for Cell Cycle Arrest (AID 2282905); details: imaging, actives raise or lower the signal;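 also: cell cycle arrest scored as ratio of 2N to 4N nuclear DNA content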
Procedure, shortened: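 Readout: Hoechst 33342 nuclear DNA content by high-content fluorescent imaging, six images/well, 20x. Human HepG2 liver cells, 24 hr compound exposure, 0.39–200 uM, final DMSO 0.5% v/v. Gain or loss fitted relative to DMSO baseline.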

[3] = APR_HepG2_NuclearSize_24hr: Apredica 24-hour HepG2 Assay for Nuclear Size (AID 2282907); details: high-content imaging, actives raise or lower the signal
Procedure, shortened: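 Read-out: nuclear diameter from Hoechst 33342 (2 ug/mL) imaging of fixed HepG2 cells, 20x, six fields/well. Compounds ran at 0.39–200 uM for 24 hr, 0.5% DMSO final. Gain or loss was fitted bidirectionally relative to the DMSO baseline.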

[4] = APR_HepG2_CellLoss_24hr: Apredica 24-hour HepG2 Assay for Cell Loss (AID 2282908); details: high-content imaging;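 as to AC50: fit in both directions so a hit may be cell loss or gain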
Procedure, shortened: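 Read-out: Hoechst 33342-stained nuclei counted by automated fluorescence imaging after formaldehyde fixation and Triton permeabilization. Ten concentrations, 0.39 to 200 uM, duplicate wells, 0.5% DMSO final. Gain or loss of signal fitted relative to DMSO baseline.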

[5] = APR_HepG2_MicrotubuleCSK_24hr: Apredica 24-hour HepG2 Assay for Microtubule CSK Stabilty (AID 2282909); details: HepG2 microtubule cytoskeleton imaging, actives raise or lower the signal
Procedure, shortened: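 Read-out: alpha-tubulin immunofluorescence intensity by automated high-content imaging of fixed HepG2 cells after 24 h compound treatment. Ten concentrations, 0.39 to 200 uM, in duplicate; DMSO 0.5% v/v. Taxol positive control; DMSO-normalized bidirectional curve fitting.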

[6] = APR_HepG2_MitoticArrest_24hr: Apredica 24-hour HepG2 Assay for Mitotic Arrest (AID 2282910); details: high-content imaging, actives raise or lower the signal
Procedure, shortened: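 HepG2, 24 hr dosing, 0.39–200 uM, 0.5% DMSO final. Formaldehyde-fixed, Triton-permeabilised, anti-phospho-histone H3 plus Hoechst. ArrayScan imaging at 20x; bidirectional fit vs DMSO baseline.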

[7] = APR_HepG2_MitoMembPot_24hr: Apredica 24-hour HepG2 Assay for Mitochondrial Membrane Potential (AID 2282911); details: imaging, actives raise or lower the signal
Procedure, shortened: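 Human hepatoma HepG2 cultures received ten compound concentrations up to 200 uM for 24 hr. Membrane-potential dye signal, captured by automated fluorescence microscopy, was scored for gain or loss against DMSO controls.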

[8] = APR_HepG2_MitoMass_24hr: Apredica 24-hour HepG2 Assay for Mitochondrial Mass (AID 2282912); details: high-content imaging, actives raise or lower the signal
Procedure, shortened: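 HepG2, 24 hr dosing, 10 concentrations 0.39–200 uM in duplicate, DMSO 0.5% final. MitoTracker Red CMXRos 250 nM, 30 min pre-fix; 3.7% formaldehyde fix. Imaging-based fluorescence intensity; gain/loss fit vs DMSO baseline.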

[9] = APR_HepG2_p53Act_24hr: Apredica 24-hour HepG2 Assay for p53 Activation (AID 2282913); details: high-content imaging, actives raise or lower the signal;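 also: p53 protein immunofluorescence averaged per cell in HepG2 with Hoechst nuclei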
Procedure, shortened: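 Automated fluorescence imaging quantifies p53 immunostaining in HepG2 cells after a 24 hr exposure (0.39–200 uM, duplicate, 0.5% DMSO). Nuclei are located by Hoechst 33342 staining.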

[10] = APR_HepG2_CellCycleArrest_72hr: Apredica 72-hour HepG2 Assay for Cell Cycle Arrest (AID 2282914); details: high-content imaging, actives raise or lower the signal
Procedure, shortened: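 Cell cycle arrest in HepG2 was scored from nuclear DNA content after 72 hr compound treatment (0.39–200 uM). Activity, either gain or loss, was fitted against the DMSO baseline.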

Measured: AC50

CC[C@H](c1ccc(O)cc1)[C@@H](CC)c1ccc(O)cc1
active: [1] 6.89 nM and 5.23 nM and 2.6 nM | [7] 0.0485 µM
inactive: all other assays above

CN1CCC[C@H]1c1cccnc1
not listed: [9]
inactive: all other assays above

Cc1ccc(S(=O)(=O)O)c(C)c1
inactive: [1]

CCCCCCCCCCCCc1ccccc1S(=O)(=O)O
active: [4] 116 µM | [6] 106 µM | [9] 120 µM
not listed: [2]
inactive: all other assays above

CCCOc1sc(C(=O)N2CCC(c3cc(CN)ccc3F)CC2)c(C)c1Br
inactive: [1] | [3] | [8] | [10]
active: [2] 22.3 µM | [4] 6.74 µM | [5] 15.6 µM | [6] 5.77 µM | [7] 7.27 µM | [9] 4.2 µM

CC(O)C(=O)O (configuration not stated)
inactive: [1]

C[C@@H]1C[C@H]2[C@@H]3CCC4=CC(=O)C=C[C@]4(C)[C@@]3(F)[C@@H](O)C[C@]2(C)[C@@]1(O)C(=O)COP(=O)(O)O
inactive: [1]
active: [1] 0.685 µM | [3] 9.81 µM | [4] 15.4 µM | [5] 94 µM | [6] 1.76 µM | [7] 37.7 µM | [8] 2.64 µM | [9] 27.5 µM | [10] 94 µM

O=[N+]([O-])c1ccc(O)cc1
inactive: all assays above

CCOC(=O)CC(O)(CC(=O)OCC)C(=O)OCC
active: [1] 0.75 µM
inactive: all other assays above

CCCCC(CC)COC(=O)CCCCC(=O)OCc1ccccc1 (configuration not stated)
inactive: all assays above

CCc1nn(C2CCCCC2)c2cc(C3(C#N)CCC(C(=O)O)CC3)ccc12 (configuration not stated)
inactive: all assays above

CCCCCCCCOC(=O)CCCCCCCCC(=O)OCCCCCCCC
inactive: all assays above

O=c1c(-c2ccc(O)cc2)coc2cc(O)ccc12
active: [1] 330 nM and 318 nM and 427 nM
inactive: all other assays above

CCC(C)(C)C1CCC(O)CC1 (configuration not stated)
inactive: [1] | [2] | [3] | [5] | [6] | [7] | [8] | [10]
active: [1] 2.38 µM and 336 nM | [4] 99.8 µM | [9] 122 µM

CCCCCCCCCCCCCC[N+](C)(C)C
active: [1] 128 nM and 101 nM

COCC(C)OCC(C)O (configuration not stated)
inactive: all assays above

OC1CCCCC1
inactive: all assays above

CC(C)(C)c1ccc(O)c(C(C)(C)C)c1
active: [4] 38.5 µM | [7] 8.96 µM
inactive: all other assays above

NCC(F)(F)C(F)(F)C(F)(F)C(F)(F)C(F)(F)C(F)(F)C(F)(F)F
inactive: [1]

ClC1=C(Cl)C(Cl)(Cl)C(Cl)=C1Cl
inactive: all assays above

CC(C)CCCCCCOC(=O)CCCCC(=O)OCCCCCCC(C)C
inactive: all assays above

c1ccc2cc3c(ccc4ccccc43)cc2c1
inactive: [1] | [3] | [5]
active: [1] 11.7 µM and 2.92 µM | [4] 48.1 µM | [6] 65.7 µM | [7] 63 µM | [8] 55.8 µM | [9] 103 µM | [10] 17.4 µM

COC(=O)CCCCC(=O)OC
inactive: all assays above

CCc1ccc(CCOc2ccc(CC3SC(=O)NC3=O)cc2)nc1 (configuration not stated)
active: [2] 30.6 µM | [4] 110 µM | [10] 94.4 µM
inactive: all other assays above

CCC(=C(c1ccc(O)cc1)c1ccc(OCCN(C)C)cc1)c1ccccc1
active: [1] 0.00229 µM
inactive: [1] | [2] | [3] | [4] | [5] | [6] | [7] | [8] | [10]

FC(F)(I)C(F)(F)C(F)(F)C(F)(F)C(F)(F)C(F)(F)I
active: [1] 6.86 nM and 252 nM

O=C1OC2(c3ccccc31)c1cc(Br)c(O)c(Br)c1Oc1c2cc(Br)c(O)c1Br
active: [1] 20.5 µM
inactive: [1]

CCCCCCCCC(=O)O
inactive: all assays above

CC(=O)CC(C)(C)O
inactive: [3] | [7]
active: [1] 16.2 µM | [2] 0.0392 µM | [4] 19.8 µM | [5] 0.0415 µM | [6] 0.0402 µM | [8] 8.56 µM | [9] 0.106 µM | [10] 32.1 µM

Oc1cccc(O)c1
inactive: all assays above

COc1cc(CCC(=O)CC(=O)CCc2ccc(O)c(OC)c2)ccc1O
inactive: all assays above

OCCC(F)(F)C(F)(F)C(F)(F)C(F)(F)C(F)(F)C(F)(F)C(F)(F)C(F)(F)F
inactive: [1] | [7]
active: [3] 75 µM | [4] 27.8 µM | [5] 23.1 µM | [6] 24.1 µM | [8] 29.9 µM | [9] 25.1 µM | [10] 14.7 µM

CC(C)(C)c1cc(C(C)(C)C)c(O)c(C(C)(C)C)c1
active: [1] 10.6 µM
inactive: all other assays above

COCC(C)O (configuration not stated)
active: [7] 0.0477 µM
inactive: all other assays above

C=C(C)C(=O)OCCC(F)(F)C(F)(F)C(F)(F)C(F)(F)C(F)(F)C(F)(F)F
inactive: all assays above

CC(O)CO (configuration not stated)
not listed: [2]
inactive: all other assays above

Cc1cc(C)c(O)c(C)c1
not listed: [2]
inactive: all other assays above

CC(=O)NC1(c2cccc(F)c2)CCN(CC[C@@]2(c3ccc(Cl)c(Cl)c3)CN(c3ccccc3)C(=O)CO2)CC1
active: [4] 36.3 µM | [5] 146 µM | [6] 31.6 µM | [7] 90.2 µM | [8] 151 µM | [9] 21.6 µM | [10] 18.7 µM
inactive: [1] | [3]

NC(=O)N1C(=O)C(C(=O)c2cc(Cl)cs2)c2cc(F)c(Cl)cc21 (configuration not stated)
inactive: [1] | [3] | [7]
active: [4] 98.8 µM | [5] 75.3 µM | [6] 84.7 µM | [8] 107 µM | [9] 105 µM | [10] 96.9 µM

CCCCC(CC)COC(=O)CCCCC(=O)OCC(CC)CCCC (configuration not stated)
not listed: [2]
inactive: all other assays above

COc1ccc([N+](=O)[O-])cc1N
not listed: [2]
inactive: all other assays above

CCCCOCCO
not listed: [2]
inactive: all other assays above

CCCOC(=O)c1ccc(O)cc1
active: [1] 2.7 µM
not listed: [2]
inactive: all other assays above
